# Results taken from PubChem BioAssay (NCI).
# This is part of a sample that, as a whole, favours compounds with a hit. Of some 79,000 tested, about 15% had one in any assay. Calls of active or inactive are those of the source. No stated cut-off is given here; in the data, active means growth inhibition above about 70%; inactive means the rest. Where a SMILES comes first, the peptide text is derived from it. Bridges are numbered along the chain shown (N, C = ends). The star is where a group is joined. Cbz = O=C(OCc1ccccc1)*; OBn = c1ccc(CO*)cc1
# Experiment: NCI Yeast Anticancer Drug Screen. Data for the mlh1 rad18 strain (AID 175)
# Settings: S. cerevisiae mlh1 rad18 strain growth inhibition; at 50.0 µM; active compounds read high
# Method in brief: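 Read-out is yeast growth inhibition, calculated against vehicle-only controls. The compound was applied to a strain engineered with DNA damage repair alterations.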
row,Structure (SMILES),growth inhibition
1,CSc1nc(NC2OC(CO)C(O)C(O)C2O)cc(=O)[nH]1 (stereo not given),-2.9% (inactive)
2,O=c1nc(N2CCSCC2)ccn1C1OC(CO)C(O)C1O (stereo not given),-2.25% (inactive)
3,Oc1ccc(Br)cc1C(c1ccc2c(c1)OCO2)N1CCOCC1 (stereo not given),15.5% (inactive)
4,CC(C)C(O)C(=O)C(O)C(C)C (stereo not given),-10.9% (inactive)
5,N#CC(/C(=N\NC(N)=S)C(=O)NC1C2CC3CC(C2)CC1C3)c1ccc(Cl)cc1 (stereo not given),25.4% (inactive)
6,CC(=O)N=C1CSc2ccccc2N1C,-8.9% (inactive)
7,CCOCCOC(=O)OCCOCC,28% (inactive)
8,Cc1ccc(-c2cnc3c(n2)c(=O)[nH]c(=O)n3C)cc1,35.6% (inactive)
9,NC(=O)N/N=C1\CC2CCC1C2Cl (stereo not given),-14.8% (inactive)
10,C/[N+]([O-])=N/COC1OC(COC2OCC(O)C(O)C2O)C(O)C(O)C1O (stereo not given),3.7% (inactive)
11,C#CCN(C(=O)C(F)(F)F)C(/C=C\C(=O)OC)(C(=O)OCC)C(=O)OCC,-2.55% (inactive)
12,Cc1ncc(N)nc1C,-43% (inactive)
13,CCCCc1c2c(nn1C(C)=O)C(=O)C=C(Nc1ccccc1)C2=O,9.5% (inactive)
14,O=[N+]([O-])c1ccc(S(=O)(=O)Nc2ccccc2-c2ccccc2)cc1,98.7% (active)
15,Oc1ccccc1C=NCCCN=Cc1ccccc1O,21.5% (inactive)
16,COc1ccc(OC)c2c3c([nH]c12)C(=O)Nc1nc(N)nc(N)c1C3,40.5% (inactive)
17,CCc1cc(C(C)(C)C)c(O)c(C(C)(C)C)c1,35.4% (inactive)
18,CN(C)CCC(c1ccccc1)c1ccccc1,-5.8% (inactive)
19,O=CC(=O)c1cccc([N+](=O)[O-])c1,10.4% (inactive)
20,c1ccc(CNCCCNCCCCNCCCNCc2ccccc2)cc1,7.45% (inactive)

row,Structure (SMILES),growth inhibition
1,CN(C=O)C1CCC2C3CC=C4CC(OC=O)CCC4(C)C3CCC21C (stereo not given),-2% (inactive)
2,C[N+](C)(C)CC(=O)N/N=C(\C(=O)Nc1ccc(Cl)cc1)C1C(=O)N(c2ccccc2)N=C1N (stereo not given),17.6% (inactive)
3,COC(OC)c1cccnc1C,7.7% (inactive)
4,COc1ccc(NCc2cnc3nc(N)nc(N)c3c2C)cc1,-49% (inactive)
5,Cc1cc2ccccc2c[n+]1CC(=O)c1ccc([N+](=O)[O-])cc1,51.7% (inactive)
6,COc1cc(OC)c2c(c1)OC(c1ccccc1)CC2=O (stereo not given),11.8% (inactive)
7,COC(=O)C1CCC(=O)NCCCCC(NC(=O)C(CC(=O)OCc2ccccc2)NC(=O)OCc2ccccc2)C(=O)N1 (stereo not drawn) (Cbz-Asp(OBn)-Lys-Glu-OMe; lactam 2-3; configuration not given here),-23.7% (inactive)
8,NC1=NN(c2c(Cl)cc(Cl)cc2Cl)C(=O)C1,39.6% (inactive)
9,COC(=O)/C=C(C)/C=C/C1OC(C)OCC1O (stereo not given),5.5% (inactive)
10,CC12CC3CC(C1)CC(NCCO)(C3)C2,-4.35% (inactive)
11,CCOC(=O)c1ccc(/C(C)=N/NC(N)=S)cc1,-9.5% (inactive)
12,CC(=O)Oc1ccccc1C(=O)OC(=O)c1ccccc1OC(C)=O,6.75% (inactive)
13,CCOc1c(OC)ccc(C(C)=O)c1O,-17.2% (inactive)
14,O=C(CCn1ccnc1[N+](=O)[O-])NCCCn1ccnc1[N+](=O)[O-],-52.2% (inactive)
15,O=C(Cl)N(C1CCCCC1)C1CCCCC1,-12.9% (inactive)
16,CC(C)CC1=C(N(C)C)C(=O)C=C(N(C)C)C1=O,-13.4% (inactive)
17,N#CC(C(=O)O)=C1CCCCCC1,-0.8% (inactive)
18,CC(=O)N(C)N=Nc1ccc(Cl)cc1,15.9% (inactive)
19,NC(=O)c1ccc[n+](CCCCCCCCCCC(=O)[O-])c1,1.95% (inactive)
20,C=CCCC(=O)CC(=O)OCC,6.15% (inactive)
